Data as given in PubChem BioAssay (EPA / NIEHS).
Several values for one entry are separate records, joined by “and”; a condition that tells them apart may be missing. Identical values can stand only once. Results filed as inconclusive are left out. Activity calls are given as the source filed them. Rule for the calls, unless noted: active = hit-call score of the fitted dose curve at least 0.9, where 1 is the maximum; inactive = score below 0.9.

Tests used:
[1] = ACEA_ER_80hr: ACEA Biosciences xCELLigence Real-Time Cell Analysis on Estrogen Receptor Agonism for Proliferation (AID 2282667; active = hit-call score of the fitted dose curve at least 0.9, where 1 is the maximum); settings: T47D proliferation, impedance (xCELLigence), 80 h
How it was run: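 Impedance readout (RT-CES) of T47D proliferation at 80 h post-dose; gain of signal vs DMSO baseline. Compounds: 8 conc, 1:4 serial, top 100 uM final, ≤0.5% DMSO; biological duplicate.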

[2] = APR_HepG2_CellCycleArrest_24hr: Apredica 24-hour HepG2 Assay for Cell Cycle Arrest (AID 2282905); settings: imaging, actives raise or lower the signal;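 note: cell cycle arrest scored as ratio of 2N to 4N nuclear DNA content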
How it was run: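 Compounds (0.39 to 200 uM, final DMSO 0.5% v/v) are applied to HepG2 cells for 24 hours; cells are then fixed, permeabilized and nuclei labeled with Hoechst 33342. Automated imaging measures DNA content, and activity is fitted in both directions against DMSO.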

[3] = APR_HepG2_CellLoss_24hr: Apredica 24-hour HepG2 Assay for Cell Loss (AID 2282908); settings: high-content imaging;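 for AC50: fit in both directions so a hit may be cell loss or gain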
How it was run: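 Nuclear count serves as the viability measure: treated cells are fixed, permeabilized and labelled with Hoechst 33342, and six images per well are analysed to identify valid nuclei. Doses span 0.39–200 uM, and activity in either direction is scored against DMSO.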

[4] = APR_HepG2_MicrotubuleCSK_24hr: Apredica 24-hour HepG2 Assay for Microtubule CSK Stabilty (AID 2282909); settings: HepG2 microtubule cytoskeleton imaging, actives raise or lower the signal
How it was run: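 Compounds were applied to HepG2 cells for 24 hours across 0.39–200 uM in duplicate, with final DMSO at 0.5% v/v. Fixed, permeabilized cells were labeled for alpha-tubulin and nuclei, and tubulin fluorescence was quantified by imaging, fitted bidirectionally against DMSO.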

[5] = APR_HepG2_MitoticArrest_24hr: Apredica 24-hour HepG2 Assay for Mitotic Arrest (AID 2282910); settings: high-content imaging, actives raise or lower the signal
How it was run: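 HepG2, 24 hr dosing, 0.39–200 uM, 0.5% DMSO final. Formaldehyde-fixed, Triton-permeabilised, anti-phospho-histone H3 plus Hoechst. ArrayScan imaging at 20x; bidirectional fit vs DMSO baseline.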

[6] = APR_HepG2_MitoMembPot_24hr: Apredica 24-hour HepG2 Assay for Mitochondrial Membrane Potential (AID 2282911); settings: imaging, actives raise or lower the signal
How it was run: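 HepG2, 24 hr dosing, 10 concentrations 0.39–200 uM, 0.5% DMSO final. Live-cell MitoTracker Red CMXRos 250 nM 30 min, then 3.7% formaldehyde fix. HCS fluorescence imaging, 20x; bidirectional fit vs DMSO baseline.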

[7] = APR_HepG2_p53Act_24hr: Apredica 24-hour HepG2 Assay for p53 Activation (AID 2282913); settings: high-content imaging, actives raise or lower the signal;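 note: p53 protein immunofluorescence averaged per cell in HepG2 with Hoechst nuclei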
How it was run: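 Read-out: Cy5 immunofluorescence for p53 in fixed, permeabilized HepG2, imaged by HCS with Hoechst-defined nuclei. Dosing was 24 hr at 0.39–200 uM in 0.5% DMSO. Curves were fitted bidirectionally relative to DMSO.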

[8] = APR_HepG2_CellCycleArrest_72hr: Apredica 72-hour HepG2 Assay for Cell Cycle Arrest (AID 2282914); settings: high-content imaging, actives raise or lower the signal
How it was run: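 HepG2, 72 hr exposure, 10-point 0.39–200 uM, duplicate, 0.5% DMSO final. Fix 3.7% formaldehyde 30 min RT, Triton X-100 0.5%, Hoechst 33342 2 ug/mL. ArrayScan 20x, six fields/well; DNA content per nucleus; bidirectional fit vs DMSO.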

[9] = APR_HepG2_CellLoss_72hr: Apredica 72-hour HepG2 Assay for Cell Loss (AID 2282915); settings: high-content imaging
How it was run: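 HepG2 cells exposed 72 h to compound at 0.39–200 uM (10 concentrations, duplicate) in 0.5% DMSO. Fixed with 3.7% formaldehyde and Hoechst 33342-stained. Imaged at 20x; nuclear count gives cell number, fitted bidirectionally versus DMSO.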

[10] = APR_HepG2_P-H2AX_72hr: Apredica 72-hour HepG2 Assay for H2AX Phosphorylation (AID 2282916); settings: imaging, actives raise or lower the signal;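 note: phospho-histone H2A.x immunostain intensity per cell marking DNA damage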
How it was run: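 Human hepatoma HepG2 cells are dosed across ten concentrations (0.39 to 200 uM, 0.5% v/v DMSO) and incubated 72 hr. Phospho-histone H2A.x is then detected by antibody staining alongside c-Jun and Hoechst, and quantified by automated fluorescence imaging.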

[11] = APR_HepG2_MitoMembPot_72hr: Apredica 72-hour HepG2 Assay for Mitochondrial Membrane Potential (AID 2282917); settings: imaging, actives raise or lower the signal
How it was run: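 HepG2 cells dosed 72 hr with compound at 0.39–200 uM in duplicate, 0.5% v/v DMSO final. Mitochondria stained with 250 nM MitoTracker Red CMXRos for 30 min before formaldehyde fixation, imaged by high-content fluorescence; bidirectional fit versus DMSO.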

[12] = APR_HepG2_MicrotubuleCSK_72hr: Apredica 72-hour HepG2 Assay for Microtubule CSK Stabilty (AID 2282919); settings: HepG2 microtubule cytoskeleton, high-content imaging, actives raise or lower the signal
How it was run: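 HepG2, 72 hr cmpd exposure, 0.39–200 uM (10 pts, duplicate), 0.5% DMSO. 3.7% formaldehyde fix, 0.5% Triton perm, anti-alpha-tubulin/Cy5 plus Hoechst. HCS fluorescence intensity; bidirectional fit vs DMSO baseline; taxol as positive control.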

[13] = APR_HepG2_P-H2AX_24hr: Apredica 24-hour HepG2 Assay for H2AX Phosphorylation (AID 2282920); settings: high-content imaging, actives raise or lower the signal
How it was run: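 HCS fluorescence imaging of phospho-H2A.x immunostain (with Hoechst 33342 nuclear counterstain) in HepG2 after 24 hr compound exposure; 10 concentrations, 0.39–200 uM, duplicate wells, 0.5% v/v DMSO. Gain or loss of signal fitted relative to DMSO baseline.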

[14] = APR_HepG2_StressKinase_24hr: Apredica 24-hour HepG2 Assay for Stress Kinase (AID 2282922); settings: HepG2 stress kinase (phospho-c-Jun) imaging, actives raise or lower the signal
How it was run: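 Read-out: phospho-c-Jun immunofluorescence (Cy3 secondary) quantified by high-content imaging at 20x, nuclei defined by Hoechst 33342. Human HepG2 liver cells dosed 24 hr, 0.39–200 uM, DMSO 0.5% v/v; gain or loss of signal fitted relative to DMSO.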

[15] = APR_HepG2_MitoMass_72hr: Apredica 72-hour HepG2 Assay for Mitochondrial Mass (AID 2282924); settings: high-content imaging, actives raise or lower the signal;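 note: MitoTracker Red CMXRos stain intensity per cell imaged as mitochondrial mass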
How it was run: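 Read-out: MitoTracker Red fluorescence intensity from automated imaging (20x, six fields per well) in human HepG2 liver cells. Dosing ran 72 hr, 0.39–200 uM, 0.5% DMSO; bidirectional curve fitting versus DMSO baseline.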

[16] = APR_HepG2_MitoticArrest_72hr: Apredica 72-hour HepG2 Assay for Mitotic Arrest (AID 2282918); settings: high-content imaging, actives raise or lower the signal
How it was run: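 HepG2, 72 hr exposure, 0.39–200 uM in duplicate, 0.5% v/v DMSO final. Formaldehyde-fixed, Triton-permeabilized, anti-phospho-histone H3/FITC plus Hoechst. ArrayScan imaging at 20x; curves fit bidirectionally against DMSO baseline.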

[17] = APR_HepG2_StressKinase_72hr: Apredica 72-hour HepG2 Assay for Stress Kinase (AID 2282921); settings: HepG2 stress kinase (phospho-c-Jun) imaging, actives raise or lower the signal
How it was run: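 After a 72 h compound treatment spanning 0.39 to 200 uM, formaldehyde-fixed cells are labelled for phosphorylated c-Jun and nuclei, imaged by automated fluorescence microscopy, and activity is fitted in both directions relative to DMSO controls.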

[18] = APR_HepG2_p53Act_72hr: Apredica 72-hour HepG2 Assay for p53 Activation (AID 2282923); settings: high-content imaging, actives raise or lower the signal;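 note: average cellular p53 protein immunofluorescence intensity in HepG2 cells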
How it was run: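 Imaging-based endpoint: after 72 hr compound exposure (up to 200 uM, 0.5% DMSO), fixed and permeabilized monolayers were labelled with anti-p53 antibody and imaged; signal change in either direction was fitted relative to DMSO controls.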

[19] = APR_HepG2_MitoMass_24hr: Apredica 24-hour HepG2 Assay for Mitochondrial Mass (AID 2282912); settings: high-content imaging, actives raise or lower the signal
How it was run: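 After 24 hr of treatment at 0.39 to 200 uM, HepG2 cells take up 250 nM MitoTracker Red CMXRos for 30 min and are then fixed with 3.7% formaldehyde. Per-well images are quantified, and any change in either direction is scored against solvent.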

Measured: AC50

Cc1oc(-c2ccccc2)nc1CCOc1ccc(C[C@H](Nc2ccccc2C(=O)c2ccccc2)C(=O)O)cc1
inactive: [1] | [2] | [4] | [12] | [14] | [15]
active: [3] 84.9 µM | [5] 84.9 µM | [6] 109 µM | [7] 107 µM | [8] 82.7 µM | [9] 53.3 µM | [10] 59 µM | [11] 120 µM | [13] 81.7 µM

CC(C)CCCCCCOC(=O)CCCCC(=O)OCCCCCCC(C)C
not listed: [16] | [17] | [18] | [19]
inactive: all other assays above

CC(C)(C)CC(C)(C)c1ccc(O)c(-n2nc3ccccc3n2)c1
active: [2] 36.9 µM | [3] 57.1 µM | [5] 48.9 µM | [6] 50.6 µM | [7] 62.6 µM | [8] 26.2 µM | [9] 65.5 µM | [10] 61.7 µM | [16] 35.6 µM | [12] 47.9 µM | [13] 78.4 µM | [18] 19 µM | [15] 42.8 µM
inactive: [1] | [4] | [11] | [17] | [14]

CN1CCN(c2ccccc2/C=C2\SCCN(c3ccc(Cl)c(Cl)c3)C2=O)CC1
inactive: [1] | [2] | [8] | [10] | [11] | [14]
active: [3] 24 µM | [4] 80.7 µM | [5] 7.46 µM | [6] 53.6 µM | [7] 23.5 µM | [9] 12.4 µM | [12] 23.5 µM | [13] 32.7 µM | [15] 109 µM

CCCCCCCCCCCCN1CCCC1=O
inactive: [1] | [4] | [6] | [7] | [11] | [14]
active: [2] 53.5 µM | [3] 47.4 µM | [5] 68.7 µM | [8] 42.6 µM | [9] 72.4 µM | [10] 58.6 µM | [12] 53.3 µM | [13] 67.2 µM | [17] 67.5 µM | [18] 61.3 µM | [15] 109 µM

Oc1cccc(O)c1
not listed: [18] | [19]
inactive: all other assays above

CC#C[C@]1(O)CC[C@H]2[C@@H]3CCC4=CC(=O)CCC4=C3[C@@H](c3ccc(N(C)C)cc3)C[C@@]21C
active: [1] 132 nM and 56 nM and 36.7 nM
not listed: [16] | [17] | [18] | [19]
inactive: all other assays above

CCc1nn(C2CCCCC2)c2cc(C3(C#N)CCC(C(=O)O)CC3)ccc12 (stereo not given)
active: [9] 33.3 µM | [10] 84 µM | [16] 80.7 µM | [18] 97.7 µM
not listed: [17]
inactive: all other assays above

OCCC(F)(F)C(F)(F)C(F)(F)C(F)(F)C(F)(F)C(F)(F)F
not listed: [17] | [18] | [19]
inactive: all other assays above

Oc1cc2ccccc2c2ccccc12
inactive: [1] | [8] | [17]
active: [2] 37.1 µM | [3] 13.1 µM | [4] 55 µM | [5] 7.13 µM | [6] 43.1 µM | [7] 3.2 µM | [9] 4.01 µM | [10] 58.6 µM | [11] 38.2 µM | [12] 8.21 µM | [13] 3.28 µM | [14] 121 µM | [18] 111 µM | [15] 61.3 µM

CCCCCCCCCCCCCCCS(=O)(=O)Oc1ccccc1
not listed: [16] | [17] | [18] | [19]
inactive: all other assays above

CCCCCCC(=O)O
not listed: [16]
inactive: all other assays above

CCCCC(CC)COC(=O)CCCCC(=O)OCC(CC)CCCC (stereo not given)
not listed: [16] | [19]
inactive: all other assays above

CN(C)C=O
not listed: [17] | [18]
inactive: all other assays above
